Compounds without any hit were thinned out: in the full panel of roughly 79,000, 15% have a hit. The source made the active and inactive calls. Cut-off read from the data, not from the text of the source: active = growth inhibition above about 70%; inactive = the rest.
Tests used:
[1] = NCI Yeast Anticancer Drug Screen. Data for the rad50 strain (AID 155);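 note: 0% = growth of vehicle-only cultures of the same strain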; details: S. cerevisiae rad50 strain growth inhibition; at 50.0 µM; stronger effect = higher value
Method in brief: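 A DNA repair-deficient yeast mutant serves as the test organism; compound-induced growth inhibition is calculated against vehicle-treated cells.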

[2] = NCI Yeast Anticancer Drug Screen. Data for the mec2-1 strain (AID 157); details: S. cerevisiae mec2-1 strain, at 50.0 µM, stronger effect = higher value
Method in brief: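 Growth inhibition is read against vehicle-treated controls after compound exposure of the mec2-1 yeast strain, which is defective in DNA damage repair or cell cycle control.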

[3] = NCI Yeast Anticancer Drug Screen. Data for the sgs1 mgt1 strain (AID 161);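 note: 0% = growth of cultures given vehicle only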; details: S. cerevisiae sgs1 mgt1 strain, at 50.0 µM, stronger effect = higher value
Method in brief: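 Compounds are added to genetically altered yeast, and growth is compared with cultures given vehicle alone to give percent inhibition.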

[4] = NCI Yeast Anticancer Drug Screen. Data for the cln2 rad14 strain (AID 165);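 note: 0% = growth equal to vehicle treated cultures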; details: S. cerevisiae cln2 rad14 strain, at 50.0 µM, stronger effect = higher value
Method in brief: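 Growth inhibition, relative to vehicle-treated controls, is the read-out. The test organism is a yeast strain with defined genetic alterations, cln2 rad14.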

[5] = NCI Yeast Anticancer Drug Screen. Data for the bub3 strain (AID 167); details: S. cerevisiae bub3 mutant strain, at 50.0 µM, stronger effect = higher value
Method in brief: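 Inhibition values come from growth of compound-treated mutant yeast normalised to vehicle-treated controls.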

[6] = NCI Yeast Anticancer Drug Screen. Data for the mlh1 rad18 strain (AID 175); details: S. cerevisiae mlh1 rad18 strain growth inhibition; at 50.0 µM; stronger effect = higher value
Method in brief: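 Cells of a genetically altered yeast strain, deficient in DNA damage repair, were treated with compound. Their growth was then compared with that of vehicle-treated cultures to give inhibition.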

Measured: growth inhibition

CCN(CC)S(=O)(=O)c1ccc(N)cc1
inactive: [1] 26.1% | [2] 2.15% | [3] 25.4% | [4] -13.9% | [5] -2.2% | [6] 8.4%

CCOc1ccc([N+](=O)[O-])cc1
inactive: [1] -28.8% | [2] 3.9% | [3] -2.65% | [4] -40.2% | [5] -3.5% | [6] -31.9%

CCCCCCCCCCS(=O)(=O)CC(=O)O
inactive: [1] 3.8% | [2] -2.35% | [3] 14.7% | [4] -12.7% | [5] -8.3% | [6] -3.6%

c1ccc2c(SCN3CCOCC3)cccc2c1 (tested in a mixture with another compound)
inactive: [1] 35% | [2] 21.6% | [3] 39% | [4] 40.9% | [5] 21.8% | [6] 29.8%

Cc1[nH]c(=O)[nH]c(=O)c1CCS
inactive: [1] -12.2% | [2] 1.2% | [3] 5.3% | [4] 37.5% | [5] -20% | [6] -13.2%

O=C(C(Cl)=C(N1CCOCC1)N1CCOCC1)C(Cl)Cl
inactive: [1] -37.9% | [2] -18.4% | [3] -57.5% | [4] -15.8% | [5] -32.9% | [6] -34.6%

O=c1c2nn3c(=O)n(-c4ccccc4)c(=O)c3nn2c(=O)n1-c1ccccc1
inactive: [1] -33% | [2] -10.6% | [3] -14.8% | [4] -5.8% | [5] -24.7% | [6] -3.05%

CN(Cc1cnc2nc(N)nc(N)c2n1)c1ccc(C(=O)NC(CCC(=O)OC(C)(C)C)C(=O)O)cc1 (centres undefined)
inactive: [1] 13.7% | [2] 32.4% | [3] 4.5% | [4] -20.1% | [5] -2.55% | [6] -1.2%

COC(=O)C(=O)C(/C=N/C(=S)NC1CCCCC1)=C(\O)c1ccc(F)cc1
inactive: [1] -32.3% | [2] -24.7% | [3] -8.5% | [4] -5.05% | [5] -15.8% | [6] -2.7%

CC1(C)CCCCCCC2CC2CCCCCC(C)(C)C1=O (centres undefined)
inactive: [1] 1% | [2] -6.15% | [3] -4.8% | [4] 7.8% | [5] -11.5% | [6] 24.1%

Cn1nc(C(F)(F)C(F)(F)C(F)(F)F)nc1C(F)(F)C(F)(F)C(F)(F)F
inactive: [1] 12.6% | [2] 3.6% | [3] 4.45% | [4] -3.75% | [5] -2.15% | [6] 10.6%

CCCCCC(=O)Nc1cc(N)cc(C(=O)O)c1
inactive: [1] 4.25% | [2] 9.25% | [3] 9.5% | [4] -9.6% | [5] 0.1% | [6] -14.3%

CCCC[P+](CCCC)(CCCC)c1ccccc1
inactive: [1] -12.7% | [2] 12.3% | [3] -0.05% | [4] -32.1% | [5] -8.95% | [6] -1.4%

CC1=NN(c2ccccc2C)C(=O)C1
inactive: [1] 2.05% | [2] -27.8% | [3] -5.1% | [4] -2.6% | [5] -27.9% | [6] 8.1%

Nc1nc(N)c(N=Nc2ccc(S(=O)(=O)O)cc2)c(N)n1
inactive: [1] -5.35% | [2] -5.3% | [3] 4.25% | [4] -21.1% | [5] 2% | [6] 10.5%

CCOC(=O)C(=O)c1c[nH]c2ccccc12
inactive: [1] -3.35% | [2] 2.45% | [3] -2.5% | [4] -12.1% | [5] 6.4% | [6] 10%

Cc1cc(N(CCO)CCO)c2ccc3cc4ccccc4cc3c2n1
inactive: [1] 38.5% | [2] 16.6% | [3] 9.35% | [4] 8.3% | [5] 18.3% | [6] 23.9%

COC1/C=C/OC2(C)Oc3c(C)c(O)c4c(O)c(c(C=NNC(=O)c5ccc(N)cc5)c(O)c4c3C2=O)NC(=O)/C(C)=C/C=C/C(C)C(O)C(C)C(O)C(C)C(OC(C)=O)C1C (centres undefined)
inactive: [1] -3.55% | [2] 13.5% | [3] -3.25% | [4] -17.6% | [5] -5.3% | [6] 29.4%

Cc1csc(NNC(N)=O)n1
inactive: [1] 1.65% | [2] -8.05% | [3] -63.5% | [4] -14% | [5] -42.9% | [6] -27.4%

NS(=O)(=O)c1cccc(C(F)(F)F)c1
inactive: [1] -7.95% | [2] -37.9% | [3] -13.6% | [4] -21.7% | [5] -16.4% | [6] -7.2%

CSc1ccc2c(cc1=O)[C@@H](NC(C)=O)CCc1cc(O)c(O)c(O)c1-2
inactive: [1] 7.1% | [2] 12.3% | [3] 18.1% | [4] 4.85% | [5] 17.4% | [6] 22.8%

c1ccc(C2=NOC(c3ccccc3)N2C23CC4CC(CC(C4)C2)C3)cc1 (centres undefined)
inactive: [1] 2.9% | [2] 4.4% | [3] -17.5% | [4] 24.4% | [5] -13% | [6] 36.1%

Nc1ccc(Nc2ccc([N+](=O)[O-])cc2S(=O)(=O)O)cc1
inactive: [1] 9.1% | [2] 4% | [3] -17% | [4] -16.4% | [5] -7.65% | [6] 10.8%

O=C(OC1COC(n2c(=O)oc3cc(Br)c(Cl)cc32)C(OC(=O)c2ccccc2)C1OC(=O)c1ccccc1)c1ccccc1 (centres undefined)
inactive: [1] 4.55% | [2] -2.25% | [3] -8.15% | [4] -3.05% | [5] 4.85% | [6] 14.4%

CCOC(=O)NC(=O)c1cn(CC(=O)NCC(=O)NCC(=O)NCCCN2CCN(CCCNC(=O)CNC(=O)CNC(=O)Cn3cc(C(=O)NC(=O)OCC)c(=O)[nH]c3=O)CC2)c(=O)[nH]c1=O
inactive: [1] -5% | [2] 2.4% | [3] -6.85% | [4] -23.2% | [5] -1.05% | [6] -15.8%

Cc1cccc(C)c1Nc1nc(C)c(C(=O)CC(=O)C(=O)Nc2c(C(C)C)cccc2C(C)C)s1
inactive: [1] 18.3% | [2] -6.35% | [3] 46.3% | [4] -15.7% | [5] -3.55% | [6] 19.6%

NC(N)=N/N=C1/C(=O)N(C2CCCCCC2)C(=O)C1C(=O)NC1CCCCCC1 (centres undefined)
inactive: [1] 35.8% | [2] 5.3% | [3] 14.9% | [4] 23.9% | [5] 6.4% | [6] 28.1%

O/C=C(\Cl)CCl
inactive: [1] 17.2% | [2] -7.15% | [3] 12.4% | [4] 11.9% | [5] 5.1% | [6] 16.2%

S=c1c2ccccc2sn1-c1ccccc1
inactive: [1] 26.2% | [2] 21.6% | [3] 14.9% | [4] -0.85% | [5] -12.9% | [6] 51.5%

CC12CCC(O)CC1=CCC1C2CCC2(C)C1CCC21SCCS1 (centres undefined)
inactive: [1] 2.35% | [2] 9.7% | [3] 20.2% | [4] 14.4% | [5] 13.8% | [6] 13%

COc1ccc(C(O)/C(=C/n2ccnc2)c2ccccc2)cc1OC (centres undefined)
inactive: [1] -23.8% | [2] -17.8% | [3] -15.6% | [4] -5.85% | [5] -7.65% | [6] -25.2%

CC(C)(CCc1nc2ccccc2[nH]1)C(=O)O
inactive: [1] -18.1% | [2] -6.35% | [3] -1.35% | [4] -10% | [5] 1.05% | [6] -3.85%

CC1CN(C(=S)Nc2ccccc2)C(C)CN1CCO (centres undefined)
inactive: [1] 58.5% | [2] 1.6% | [3] 14.2% | [4] -39% | [5] -3.9% | [6] 16.6%

CCc1cccc(C)c1NC(=O)CCc1nnc2s/c(=C\c3cccc4ccccc34)c(=O)n12
inactive: [1] 25.6% | [2] 16.5% | [3] 19.8% | [4] 24.5% | [5] 2.1% | [6] 33.2%

NNC(=O)CC(=O)Nc1ccc(S(=O)(=O)c2ccc(NC(=O)CC(=O)NN)cc2)cc1
inactive: [1] 16.6% | [2] 12.7% | [3] 18.6% | [4] 30.1% | [5] 25.4% | [6] -1%

CC(=O)NCC1CCCO1 (centres undefined)
inactive: [1] 2.65% | [2] -18.6% | [3] -20.4% | [4] 3.85% | [5] 3.75% | [6] -5.9%

CC(C)(C)C(=O)C(=O)O
inactive: [1] 19.9% | [2] -13.2% | [3] -3.7% | [4] 1.15% | [5] -8.5% | [6] 14.6%

CN(C)c1nc2oc(-c3ccccc3)c(-c3ccccc3)c2c2nncn12
inactive: [1] 9.65% | [2] 7.45% | [3] 2.9% | [4] 16.9% | [5] 12.1% | [6] -22.5%

C=CCNC(=O)CCCCCCC/C=C\CCCCCCCC
inactive: [1] 16.6% | [2] -8.5% | [3] -1.45% | [4] -27.6% | [5] -2.85% | [6] 9.4%
